From PubChem BioAssay (NCI) come the findings set out here.

This is part of a sample that, as a whole, favours compounds with a hit. Of some 83,000 tested, about 20% had one in any assay.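 Growth was measured after 48 h exposure to one concentration of compound in 96-well plates. Values under 10 count as active.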 A number with no mark means an inactive call. The source made the active and inactive calls.

Test systems include OVCAR-8 ovarian; OVCAR-5 ovarian; OVCAR-4 ovarian; SK-OV-3 ovarian; OVCAR-3 ovarian; HS 578T breast; NCI/ADR-RES ovarian; T-47D breast; BT-549 breast; MDA-MB-435 melanoma; SW-620 colon; HCT-116 colon; HCC-2998 colon; KM12 colon; IGROV1 ovarian; MCF7 breast.
Experiment in all cases: NCI-60 one-dose screen, 48 h (100 = growth as untreated, 0 = no growth, -100 = all killed)
Conditions in all cases: 10 µM unless noted

Consider `ClC1=C(Cl)C(Cl)=C(Cl)C1=C/C=C/c1ccccc1`, for which the growth was -41.7% (active) with OVCAR-8 ovarian; -77.9% (active) in the test with OVCAR-5 ovarian; 14.7% in the test with OVCAR-4 ovarian; -22% (active) in the test with SK-OV-3 ovarian; -88.7% (active) with OVCAR-3 ovarian; -5.58% (active) in the test with HS 578T breast. The growth was -0.902% (active) with NCI/ADR-RES ovarian; -4.63% (active) in the test with T-47D breast; -12.6% (active) in the test with BT-549 breast; -28.5% (active) in the test on MDA-MB-435 melanoma; -55.2% (active) with SW-620 colon; -98% (active) in the test with HCT-116 colon. Also, the growth in the test with HCC-2998 colon is -93.3% (active); in the test on KM12 colon it was -77.8% (active).
For `CC(=O)n1c2ccccc2c2ccccc21`, the growth with OVCAR-8 ovarian is 100%; in the test on OVCAR-5 ovarian it was 89.3%; in the test with OVCAR-4 ovarian it was 105%; with SK-OV-3 ovarian it was 122%; in the test with IGROV1 ovarian, 101%; in the test on OVCAR-3 ovarian, 114%. In addition, the growth in the test with NCI/ADR-RES ovarian was 100%; with T-47D breast it was 105%; with BT-549 breast, 119%; in the test with MDA-MB-435 melanoma, 106%; with SW-620 colon it was 106%; in the test on MCF7 breast, 104%. Further, the growth in the test on HCT-116 colon is 102%; in the test with HCC-2998 colon, 96.1%; in the test on KM12 colon, 114%.
`Cc1ccc(C=C2C(Cl)=C(Cl)C(Cl)=C2Cl)cc1`: the growth was -42.9% (active) in the test with OVCAR-8 ovarian; -80.7% (active) in the test with OVCAR-5 ovarian; -35.3% (active) in the test on OVCAR-4 ovarian; -38.5% (active) in the test on SK-OV-3 ovarian; -85.1% (active) with OVCAR-3 ovarian; -9.6% (active) with HS 578T breast. The growth in the test with NCI/ADR-RES ovarian is -3% (active); in the test with T-47D breast, -44.6% (active); in the test with BT-549 breast, -31.3% (active); in the test on MDA-MB-435 melanoma, -61.9% (active); in the test with SW-620 colon, -77.9% (active); with MCF7 breast, -23.8% (active). For the same molecule, the growth in the test on HCT-116 colon was -100% (active); with HCC-2998 colon it was -94.8% (active); with KM12 colon, -79.6% (active).
With `NC(=Nc1ccccc1)SCCCCSC(N)=Nc1ccccc1`, the growth in the test with OVCAR-8 ovarian is 83.7%; with OVCAR-5 ovarian, 83.3%; in the test on OVCAR-4 ovarian it was 77.3%; with SK-OV-3 ovarian, 108%; in the test on IGROV1 ovarian, 75.3%; in the test with OVCAR-3 ovarian it was 72%. Moreover, the growth was 66.3% in the test with NCI/ADR-RES ovarian; 62.2% in the test with T-47D breast; 86.4% with BT-549 breast; 89.4% in the test on MDA-MB-435 melanoma; 92.3% in the test on SW-620 colon; 88% with HCT-116 colon. Also, the growth with HCC-2998 colon is 77.6%; with KM12 colon, 94.2%.
For the molecule `Nc1ccccc1-c1ccc([N+](=O)[O-])cc1`, the growth was 75.3% with OVCAR-8 ovarian; 75% in the test on OVCAR-5 ovarian; 63.2% with OVCAR-4 ovarian; 90.6% in the test on SK-OV-3 ovarian; 56.2% in the test on IGROV1 ovarian; 71.7% with OVCAR-3 ovarian. In addition, the growth in the test on NCI/ADR-RES ovarian was 52.2%; in the test on T-47D breast it was 38.6%; with BT-549 breast, -33.9% (active); with MDA-MB-435 melanoma, 52.4%; with SW-620 colon, 43.8%; in the test on MCF7 breast it was 40.1%. Moreover, the growth in the test with HCT-116 colon is 60.1%; with HCC-2998 colon it was 29.8%; in the test with KM12 colon, 24.1%.
With `CCOC(=O)C(Cc1ccccc1)(C(=O)OCC)C(Br)C(=O)c1ccccc1` (centres undefined), the growth in the test with OVCAR-8 ovarian is 81.4%; in the test with OVCAR-5 ovarian, 98.1%; with OVCAR-4 ovarian, 39.8%; with SK-OV-3 ovarian, 92.2%; with IGROV1 ovarian, 75.1%; in the test with OVCAR-3 ovarian it was 61.3%. Moreover, the growth was 85.1% in the test with NCI/ADR-RES ovarian; 77.3% in the test with MDA-MB-435 melanoma; 39.8% in the test on SW-620 colon; 56.9% in the test on MCF7 breast; 53.3% in the test with HCT-116 colon; 100% in the test with HCC-2998 colon. Further, in the test on KM12 colon, the growth is 97.9%.
For the molecule `O=C(/C=C/c1ccccc1)CC(c1ccccc1)N1CCOCC1` (centres undefined), the growth is 85.1% in the test with OVCAR-8 ovarian; 98.7% with OVCAR-5 ovarian; 105% with OVCAR-4 ovarian; 98.4% with SK-OV-3 ovarian; 91.8% in the test with IGROV1 ovarian; 78.9% in the test with OVCAR-3 ovarian. Moreover, the growth in the test on NCI/ADR-RES ovarian is 104%; in the test with T-47D breast, 81.3%; with BT-549 breast, -79.4% (active); with MDA-MB-435 melanoma, 11.8%; with SW-620 colon, -16.7% (active); in the test on MCF7 breast, 11.1%. The growth in the test on HCT-116 colon is -97% (active); with KM12 colon, -81% (active).
With `CC(=O)NC1(C(=O)O)CCCC1`, the growth in the test on OVCAR-8 ovarian was 99.8%; in the test on OVCAR-5 ovarian, 158%; in the test with OVCAR-4 ovarian it was 112%; in the test with SK-OV-3 ovarian, 118%; in the test on OVCAR-3 ovarian, 112%; in the test with HS 578T breast it was 122%. The growth in the test on NCI/ADR-RES ovarian was 140%; in the test with T-47D breast, 128%; in the test on BT-549 breast it was 118%; with MDA-MB-435 melanoma, 123%; in the test on SW-620 colon, 103%; in the test on MCF7 breast it was 97.8%. For the same molecule, the growth with HCT-116 colon was 112%; in the test with KM12 colon, 119%.
As to `CCCCCCCC1(C)NC(=O)NC1=O` (centres undefined), the growth with OVCAR-8 ovarian was 104%; in the test on OVCAR-5 ovarian, 163%; in the test with OVCAR-4 ovarian, 105%; in the test on SK-OV-3 ovarian, 114%; in the test on OVCAR-3 ovarian, 115%; with HS 578T breast, 114%. Moreover, the growth was 138% in the test on NCI/ADR-RES ovarian; 123% in the test on T-47D breast; 121% with BT-549 breast; 123% in the test on MDA-MB-435 melanoma; 100% in the test with SW-620 colon; 97.6% with MCF7 breast. Besides, the growth in the test with HCT-116 colon is 103%; in the test on HCC-2998 colon it was 140%; in the test with KM12 colon it was 113%.
Turning to `O=C(N1CCC(CN=c2cc3n(-c4ccc(Cl)cc4)c4ccccc4nc-3cc2Nc2ccc(Cl)cc2)CC1)N1CC1`, the growth in the test on OVCAR-8 ovarian is -67.4% (active); in the test on OVCAR-5 ovarian, -78.3% (active); with OVCAR-4 ovarian, -74.6% (active); with SK-OV-3 ovarian, -63.7% (active); with IGROV1 ovarian it was -92.3% (active); with HS 578T breast, -56.4% (active). Moreover, the growth was -45.5% (active) in the test on NCI/ADR-RES ovarian; -46.8% (active) in the test on T-47D breast; -82.5% (active) in the test on BT-549 breast; -29.4% (active) in the test on MDA-MB-435 melanoma; -83% (active) in the test with SW-620 colon; -71.6% (active) in the test on MCF7 breast. The figures for the growth in the test with HCT-116 colon, in the test with HCC-2998 colon and in the test with KM12 colon were -70.9% (active), -75.9% (active) and -63.7% (active), respectively.
With `Cn1cnc([N+](=O)[O-])c1S(=O)(=O)Oc1ccc(Cl)cc1`, the growth is 76.6% in the test with OVCAR-8 ovarian; 102% in the test on OVCAR-5 ovarian; 102% in the test with OVCAR-4 ovarian; 104% in the test with SK-OV-3 ovarian; 69.8% in the test with IGROV1 ovarian; -60.3% (active) with OVCAR-3 ovarian. Further, the growth in the test on NCI/ADR-RES ovarian is 95.8%; with T-47D breast, -31.1% (active); with BT-549 breast it was 103%; with MDA-MB-435 melanoma, 78.8%; with SW-620 colon it was -31% (active); in the test on MCF7 breast, 63.7%. Also, the figures for the growth with HCT-116 colon, with HCC-2998 colon and in the test with KM12 colon were -32.1% (active), 83.1% and 84.9%, respectively.
